SARS PLpro yeast: qHTS of Yeast-based Assay for SARS-CoV PLP. Potency, µM (titrated, usually from 32.9 µM), inactives show at the top dose activity, positive = growth rescue, actives largely listed as activators. S. cerevisiae expressing SARS-CoV PLpro, growth rescue. AID 485353, 2010. actives 0.19% (n = 330,000); calls by dose curve; also: potency is read from the fitted curve at half-maximal effect; 0% is about no effect; nearly all actives have a fitted effect of over 55% in size
Pf growth 48h: Primary qHTS for delayed death inhibitors of the malarial parasite plastid, 48 hour incubation. P. falciparum luciferase growth in erythrocytes, 48 h. Potency, µM (titrated, usually from 28.7 µM), for inactives: at the top dose activity change, negative = inhibition, most hits filed as inhibitors. actives 5.9% (n = 310,000). AID 504832, 2011; also: potency is read from the fitted curve at half-maximal effect; % is scaled to controls: 0 for no effect and ±100 for the full control effect
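Compounds are pin-transferred into medium, infected erythrocytes (2% hematocrit, 0.1% parasitemia final) are added, and plates sit one parasite generation at 37 C in 5% CO2. Detection reagent is then added and luminescence measured.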
AMA1 RON2 block: qHTS for Inhibitors of AMA1-RON; Towards Development of Antimalarial Drug Lead: Primary Screen | Plasmodium falciparum AMA1 (3D7) - RON2 peptide interaction | AlphaScreen AMA1-biotinylated RON2 peptide binding | Potency, µM (highest dose often 58.2 µM), for the others: at the highest dose activity change, negative = inhibition, actives largely listed as inhibitors | actives 0.2% (n = 360,000) | AID 720542, 2013;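 also: potency is read from the fitted curve at half-maximal effect; 0% = vehicle wells and -100% = peptide control; nearly all actives have a fitted effect of over 45% in size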
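AMA1 (3D7) with his tag at 25 nM final met compounds first, then biotinylated RON2 peptide at 25 nM; detection used donor plus acceptor beads, 10 µg/mL apiece, read by AlphaScreen after 30 min at room temperature.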
CHX counter: Cycloheximide Counterscreen for Small Molecule Inhibitors of Shiga Toxin; cell reporter, cycloheximide protein synthesis inhibition counterscreen; max response, %; actives 12% (n = 300,000); in the data active = max response mostly above about 13%, no sharp cut-off; inactive = mostly below about 14%; also: read at 38.3 µM for the half of the compounds with a filed dose; 0% is about no effect
Pf growth 96h: Primary qHTS for delayed death inhibitors of the malarial parasite plastid, 96 hour incubation; P. falciparum luciferase reporter growth, 96 h; Potency, µM (series often up to 28.7 µM), for inactives: at the top dose activity change, negative = inhibition, actives largely listed as inhibitors; actives 6.9% (n = 320,000); AID 504834, 2011; also: potency is read from the fitted curve at half-maximal effect; % is scaled to controls: 0 for no effect and ±100 for the full control effect
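Luminescence readout: decreased luciferase signal marks inhibited growth of reporter-expressing P. falciparum in infected red cells (2% hematocrit, 0.05% parasitemia final), exposed to compound two generations (96 h, 37 C, 5% CO2).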
Shiga inhibitor: A qHTS for Small Molecule Inhibitors of Shiga Toxin; AID 2315, 2010; inhibition, % at 38.7 µM; actives 9.2% (n = 290,000); Vero cells, Shiga toxin protein synthesis inhibition reporter; in the data active = inhibition mostly above about 28%, no sharp cut-off; inactive = mostly below about 43%; also: 0% is about no effect
An asterisk follows results filed as active; ? = inconclusive; · = no result given; + = active, no number; [ ] = dose if it differs, or a comment. The list is not random: actives were taken first. Their share in the collection is about 19%. Unless noted, calls follow the shape of the dose curve; as a rule, active = well fitted curve in the direction sought with a large enough effect; inconclusive = small, poorly fitted or top-dose-only effect, or another doubt; inactive = no such curve, though single readings can be large; an effect the other way counts as inactive or inconclusive.

SMILES	SARS PLpro yeast	Pf growth 48h	AMA1 RON2 block	CHX counter	Pf growth 96h	Shiga inhibitor
Cn1c(SCC(=O)Nc2nccs2)nnc1C1CC1	4%	48%	-6%	2	-42%	-4
Cc1cccc(OCC(O)Cn2c(=N)n(CCN3CCCCC3)c3ccccc32)c1 (stereo unspecified)	8%	2.9µM*	14%	8	2.6µM*	-7
Cc1ccc(-c2nn(-c3ccccc3)cc2C=O)o1	-6%	176%	-12%	51*	63%	112*
CC(C)=CCC/C(C)=C/CNC(=O)C[C@H]1C[C@H](C(=O)N2CCCCC2)[C@@]2(C)c3[nH]c4cc(CCC(=O)N(C)C)ccc4c3CCN2C1=O	-18%	·	-25%	·	·	·
CCN(CC)S(=O)(=O)c1ccc2c(c1)c(=O)c(C(=O)NCc1ccco1)cn2C	4%	1%	-4%	-3	40%	-7
CCN(CC(=O)NC(C)(C)C)C(=O)c1ccc2c(c1)S(=O)(=O)c1ccccc1C2=O	1%	?	1%	-1	-20%	-18
COc1cccc(CN2C(=O)C3(C(C#N)=C(N)OC4=C3C(=O)CCC4)c3ccccc32)c1 (stereo unspecified)	3%	4.1µM*	4%	-3	9%	-8
Cc1nc(-c2ccc(C(=O)N3CCCC3)cc2)cs1	-6%	235%	-1%	37*	-14%	132*
COc1cc(C(=O)N/N=C/c2ccc(OC(=O)c3ccccc3Cl)cc2)ccc1O	-4%	24%	-18%	26*	-14%	22
O=C(COC(=O)c1ccc(-c2cnc3ccccc3n2)cc1)c1ccccc1	10%	42%	15%	11	3%	10
Cc1nn(-c2ccccc2)c2[nH]c(=O)c(CNc3ccc(N4CCOCC4)cc3)cc12	-22%	?	55%	-1	2%	-2
CCOc1ccc(S(=O)(=O)N2CCC(C(=O)NCc3ccccc3CN3CCCC3)CC2)cc1	3%	9.3µM*	-8%	·	13µM*	·
CCOC(=O)N/N=C/c1c(C)nn(-c2cccc(C(F)(F)F)c2)c1Cl	-52%	2.1µM*	3%[2.32 µM]	13*	1.5µM*	35
CCN(CC)C(=O)c1ccc2nc(-c3ccccc3)c(-c3ccccc3)nc2c1	-19%	-17%	-7%	-1	35%	-7
Cc1cc(C)c(NC(=O)C2CCN(C(=O)c3ccco3)CC2)c(C)c1	1%	21%	21%	-3	0%	-6
CCCc1nnc(NC(=S)Nc2ccccc2)s1	4%	62%	37%	27*	27%	42*
COc1ccccc1NC(=O)c1ccc(S(=O)(=O)N2CCCC2)cc1	-2%	·	-7%	-1	-26%	4
Cc1ccc(C2(C)NC(=O)N(CC(=O)Nc3ccc(-c4nc5ccc(C)cc5s4)cc3)C2=O)cc1 (stereo unspecified)	0%	110%	-1%	54*	144%	85*
COc1ccc(C(CNC(=O)c2ccc(Br)o2)N2CCN(C)CC2)cc1 (stereo unspecified)	?	2%	-20%	·	5%	·
Cc1c(OC(C)C(=O)NCc2ccncc2)ccc2c3c(c(=O)oc12)CCCC3 (stereo unspecified)	-2%	?	2%	-1	9.3µM*	-3
O=[N+]([O-])CC(=Nc1ccc(Cl)cc1)N/N=C\c1oc(O)c2ccccc12	14%	·	46%	21*	44%	48
Cc1ccc(C(=O)N2CCN(c3ncnc4c(-c5ccccc5)nsc34)CC2)cc1	1%	21%	·	12	1.5µM*	18
CCOC(=O)C1(C)CCN1C(=O)c1ccc(F)c(Cl)c1 (stereo unspecified)	·	·	-2%	·	·	·
Cc1ccnc(NC(=O)c2c(O)c3ccccc3n(C)c2=O)c1	-6%	145%	·	51*	-15%	71*
COc1ccc(C(O)P(=O)(OC(C)C)OC(C)C)c(OC)c1 (stereo unspecified)	-2%	0%	-4%	-1	1%	-4
SMILES	SARS PLpro yeast	Pf growth 48h	AMA1 RON2 block	CHX counter	Pf growth 96h	Shiga inhibitor
CCN(Cc1ccccc1)C(=O)Cn1c(=O)n(CC(=O)N2CCCCC2)c(=O)c2sccc21	-4%	-4%	2%	1	?	-10
N/C(=N\OC(=O)c1cccs1)c1cccnc1	-4%	39%	6%	40*	-15%	43*
N/C(=N\N=C\c1ccc(Cl)cc1)N/N=C/c1ccc(Cl)cc1	·	0.76µM*	·	·	0.85µM*	·
CN(C)S(=O)(=O)Nc1ccccc1F	1%	24%	-13%	-1	?	15
Cc1cc(Nc2ncc(Cl)cc2Cl)n[nH]1	-1%	28%	41%	15*	·	74
F[B-](F)(F)c1cc2ccccc2s1	·	·	-2%	·	·	·
CCOC(=O)[C@]12CCC=C1N(Cc1ccco1)C(=O)[C@H](CC(=O)N1CCC(c3ccccc3)CC1)C2	·	·	4%	·	·	·
CCNC(=O)N(C)c1c(CC)nc2ccc(C(=O)N3CCN(C(=O)c4ccco4)CC3)cn12	·	·	9%	·	·	·
Cc1cccc(C(=O)Nc2cccc(C(=O)N/N=C/c3ccc4c(c3)OCO4)c2)c1	0%	23%	-14%	40*	1%	79*
O=[N+]([O-])c1cccc(-c2ccc(C(=S)N3CCN(c4ccccc4)CC3)o2)c1	0%	7%	?	2	6%	-3
COc1cccc(OC)c1C(=O)NC1C(=O)N2C1SC(C)(C)C2C(=O)O (stereo unspecified)	·	3%	·	·	-3%	·
Cc1cc(-c2nc(-c3ccc(C(C)(C)C)cc3)no2)no1	-1%	405%	17%	39*	119%	53*
O=C(c1ccccc1)c1ccc(OCC(O)CN2CCN(S(=O)(=O)N3CCCCC3)CC2)cc1 (stereo unspecified)	8%	·	-7%	-4	5.2µM*	-6
C=CCNC(=O)N1CCCC(C(=O)c2cccc(Cl)c2)C1 (stereo unspecified)	-1%	7%	-1%	2	?	-1
Cc1cccc2sc(N(CCCN(C)C)C(=O)c3ccc4ncsc4c3)nc12	0%	?	-4%	20*	?	38*
COc1ccc(/C=C/C2=NC(=C\N(C)C)/C(=O)O2)cc1	-6%	45%	-4%	43*	-2%	107*
CCOC(=O)c1sc(NC(=O)CN2C(=O)NC3(CCC(C)CC3)C2=O)c(C(=O)OCC)c1C (stereo unspecified)	15%	?	0%	·	-7%	·
CC(C)CN1CCC(CNC(=O)CCc2nnc(Cc3c[nH]c4ccccc34)o2)CC1	1%	15%	-2%	1	?	-2
O=C(NC1CCCCCC1)c1[nH]c(C(F)(F)F)nc1-c1ccccc1	·	·	39%	·	·	·
COc1cc(SC)ccc1C(=O)N1CCc2ccccc21	0%	?	-5%	-2	2%	·
CC(C)(C)c1nn(-c2ccccc2)c2[nH]c(=O)c(CNc3ccc4c(c3)OCCO4)cc12	-27%	·	-16%	16*	?	30

Screens: PubChem, National Center for Advancing Translational Sciences (NCATS)
